This passage reports Potency, activation and activity change, negative = inhibition results from PubChem BioAssay (NCATS).

Assay [1] addresses Rap guanine nucleotide exchange factor 3 (Homo sapiens) (UniProt O95398). Kind of assay: Confirmatory qHTS for agonist of cAMP-regulated guanine nucleotide exchange factor 3 (EPAC1) (AID 1645881).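 Further: EPAC1 catalysed release of BODIPY-GDP from Rap1B seen as fluorescence loss; 100% = effect of cAMP agonist control; nearly all actives have a fitted effect of over 75% in size.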
The target in assay [2] is Rap guanine nucleotide exchange factor 4 (Homo sapiens) (UniProt Q8WZA2). Kind of assay: Confirmatory qHTS for agonist of cAMP-regulated guanine nucleotide exchange factor 4 (EPAC2) (AID 1645884).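 Further: nucleotide exchange releases bodipy-GDP from Rap1 and this lowers its fluorescence; on the % scale 0 is the no-effect control and ±100 the full control effect; nearly all actives have a fitted effect of over 65% in size.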
For assay [3] the target is unchanged. Briefly: Confirmatory qHTS for antagonist of cAMP-regulated guanine nucleotide exchange factor 4 (EPAC2) (AID 1645885; further: nearly all actives have a fitted effect of over 25% in size; further: potency means the concentration at half of the fitted maximal effect; on activity change, negative = inhibition: on the % scale 0 is the no-effect control and ±100 the full control effect). (qHTS replaces the single test concentration by a dilution series.)
In assay [4] the target is Rap guanine nucleotide exchange factor 3 (Homo sapiens) (UniProt O95398). Briefly: Counterscreen qHTS for antagonist of cAMP-regulated guanine nucleotide exchange factor 3 (EPAC1) (AID 1645888).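 Further: fluorescence loss as bound BODIPY-GDP is released from Rap1B; % of control where 0% means no effect.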 The gist of the method:
(§1)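 Rap1B–BODIPY-GDP (250 nM) with 50 uM GDP; compounds pin-transferred to 9.74 nM–152 uM final (activator) or from 7.32 nM upwards (inhibitor). Fluorescence Ex/Em 480/540 nm read at 5 and 30 min, then after adding cAMP or buffer, at room temperature.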
On the technique in general: The purpose of a counterscreen is to sort out artefacts and off-target activity.

Assay [5] shares this target. Kind of assay: Counterscreen qHTS for agonist of cAMP-regulated guanine nucleotide exchange factor 3 (EPAC1) (AID 1645889). Further: nearly all actives have a fitted effect of over 40% in size. Further: potency means the concentration at half of the fitted maximal effect. On activation: % of control where 0% means no effect. The gist of the method: as §1

The structures appear in SMILES notation. Where “and” joins values, the source holds several entries; their conditions need not be identical. Equal entries are not always repeated. Inconclusive results are not listed. Some compounds were tested as several samples or in several runs, with calls that do not always agree. Calls of active or inactive are those of the source. The call rests on the fitted dose curve; in most records, active means well fitted curve in the direction sought with a large enough effect; inconclusive means small, poorly fitted or top-dose-only effect, or another doubt; inactive means no such curve, though single readings can be large; an effect the other way counts as inactive or inconclusive.

Sequence of Rap guanine nucleotide exchange factor 3 (Homo sapiens) (O95398 whole entry, looked up): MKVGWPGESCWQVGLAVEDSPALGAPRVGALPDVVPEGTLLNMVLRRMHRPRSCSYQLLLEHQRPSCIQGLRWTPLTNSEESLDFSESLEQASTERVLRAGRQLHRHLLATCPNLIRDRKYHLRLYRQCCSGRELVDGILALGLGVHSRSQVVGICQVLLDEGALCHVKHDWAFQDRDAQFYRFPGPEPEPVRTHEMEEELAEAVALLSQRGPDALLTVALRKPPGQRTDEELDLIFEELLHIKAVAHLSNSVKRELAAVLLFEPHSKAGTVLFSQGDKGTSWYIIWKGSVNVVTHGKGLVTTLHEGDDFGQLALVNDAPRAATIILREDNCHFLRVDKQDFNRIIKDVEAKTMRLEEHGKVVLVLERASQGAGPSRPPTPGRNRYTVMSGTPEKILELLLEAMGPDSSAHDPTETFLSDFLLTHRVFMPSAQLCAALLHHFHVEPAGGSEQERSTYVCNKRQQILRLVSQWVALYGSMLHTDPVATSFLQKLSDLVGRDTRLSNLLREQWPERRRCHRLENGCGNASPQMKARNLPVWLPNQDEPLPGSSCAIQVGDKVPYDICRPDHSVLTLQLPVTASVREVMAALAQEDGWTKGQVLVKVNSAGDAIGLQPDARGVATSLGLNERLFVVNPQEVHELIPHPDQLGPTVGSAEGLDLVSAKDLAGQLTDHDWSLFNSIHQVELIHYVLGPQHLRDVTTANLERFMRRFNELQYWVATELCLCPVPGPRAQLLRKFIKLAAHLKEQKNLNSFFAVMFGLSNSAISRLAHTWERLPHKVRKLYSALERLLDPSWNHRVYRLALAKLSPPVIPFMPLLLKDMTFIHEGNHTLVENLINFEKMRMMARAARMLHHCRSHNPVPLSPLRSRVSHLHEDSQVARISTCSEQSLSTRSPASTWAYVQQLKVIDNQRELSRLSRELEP
Sequence of Rap guanine nucleotide exchange factor 4 (Homo sapiens) (Q8WZA2 whole entry, looked up): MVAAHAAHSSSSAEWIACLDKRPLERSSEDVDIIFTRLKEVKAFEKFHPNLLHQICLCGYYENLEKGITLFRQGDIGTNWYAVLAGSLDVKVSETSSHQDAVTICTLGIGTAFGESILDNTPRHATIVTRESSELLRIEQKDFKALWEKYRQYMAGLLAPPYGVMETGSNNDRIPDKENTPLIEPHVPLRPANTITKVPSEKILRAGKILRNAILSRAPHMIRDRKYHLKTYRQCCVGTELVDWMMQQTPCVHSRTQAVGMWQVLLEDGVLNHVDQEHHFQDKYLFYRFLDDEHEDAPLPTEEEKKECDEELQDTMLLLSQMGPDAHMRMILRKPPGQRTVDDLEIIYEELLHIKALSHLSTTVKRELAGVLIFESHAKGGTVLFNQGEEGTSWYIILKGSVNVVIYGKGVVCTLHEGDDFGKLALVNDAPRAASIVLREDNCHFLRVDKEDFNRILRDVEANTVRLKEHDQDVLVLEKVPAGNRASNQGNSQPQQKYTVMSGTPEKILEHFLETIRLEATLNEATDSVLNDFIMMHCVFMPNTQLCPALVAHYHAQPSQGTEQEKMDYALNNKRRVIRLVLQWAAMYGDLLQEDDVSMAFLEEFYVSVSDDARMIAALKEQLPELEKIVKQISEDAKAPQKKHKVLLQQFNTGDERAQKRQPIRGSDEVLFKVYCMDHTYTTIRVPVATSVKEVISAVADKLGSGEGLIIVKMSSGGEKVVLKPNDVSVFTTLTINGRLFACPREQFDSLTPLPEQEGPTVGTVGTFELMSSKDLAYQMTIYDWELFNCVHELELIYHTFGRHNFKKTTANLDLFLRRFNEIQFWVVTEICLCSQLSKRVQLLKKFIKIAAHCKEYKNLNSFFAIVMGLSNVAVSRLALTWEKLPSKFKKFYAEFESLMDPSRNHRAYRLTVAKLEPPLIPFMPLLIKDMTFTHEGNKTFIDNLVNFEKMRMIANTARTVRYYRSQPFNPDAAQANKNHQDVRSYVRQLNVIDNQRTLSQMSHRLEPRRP

Take `O=C(Nc1cccc([N+](=O)[O-])c1)c1ccc2c(c1)C(=O)N(c1ccccn1)C2=O`: the Potency entry in assay [1] and in assay [3] was “inactive” each time. The activation in assay [2] was 10.8% [at 17.1 µM, percent relative to cAMP agonist control] (inactive); in assay [5], 12.1% [at 30.8 µM] (inactive). For the same compound, the activity change, negative = inhibition in assay [4] is -7.46% [at 30.8 µM] (inactive).
For `CCc1nnc(NS(=O)(=O)c2ccc(NCc3cc(Cl)cc(Cl)c3O)cc2)s1`, the Potency entry in assay [1], in assay [2], in assay [4] and in assay [5] was “inactive” each time. For the same compound, the Potency in assay [3] is 5.36 µM (active).
For `Cc1ccc(NC2c3ncccc3C(=O)N2Cc2cccs2)cc1` (stereo not given), the Potency entry in assay [1] and in assay [3] was “inactive” in each case. In addition, the activation was -5.52% [at 17.1 µM, percent relative to cAMP agonist control] (inactive) in assay [2] and 1.62% [at 30.8 µM] (inactive) in assay [5]. Also, the activity change, negative = inhibition in assay [4] is 8.01% [at 30.8 µM] (inactive).
On to `COC1=C(Nc2ccc(O)cc2)C(=O)c2ccccc2C1=O`, for which the Potency entry in assay [1] and in assay [3] was “inactive” in each case. Further, the activation was 5% [at 17.1 µM, percent relative to cAMP agonist control] (inactive) in assay [2] and 25.2% [at 30.8 µM] (inactive) in assay [5]. For the same compound, in assay [4], the activity change, negative = inhibition was 4.79% [at 30.8 µM] (inactive).
`O=C1/C(=C/c2cccc(F)c2)SC(=S)N1NS(=O)(=O)c1ccccc1`: the Potency result in assay [1], in assay [2], in assay [3], in assay [4] and in assay [5] was “inactive” each time.
Regarding `CC(/C=C1\SC(=S)N(CCC(=O)Nc2cccc(C(=O)O)c2)C1=O)=C\c1ccccc1`, the Potency result in assay [1] and in assay [3] was “inactive” in each case. The activation in assay [2] is 9.03% [at 17.1 µM, percent relative to cAMP agonist control] (inactive); in assay [5], 16.2% [at 30.8 µM] (inactive). For the same compound, the activity change, negative = inhibition in assay [4] is 19.7% [at 30.8 µM] (inactive).
Turning to `N#Cc1c(SCC(=O)Nc2nncs2)sc2c(O)cc(=O)[nH]c12`, the Potency result in assay [1], in assay [2], in assay [3], in assay [4] and in assay [5] was “inactive” in each case.
In the case of `Cc1ccc(C)n1-c1ccc(C(=O)/C=C/N(C)C)cc1`, the Potency entry in assay [1] and in assay [3] was “inactive” throughout. Further, the activation in assay [2] was 4.94% [at 17.1 µM, percent relative to cAMP agonist control] (inactive); in assay [5] it was 0.307% [at 30.8 µM] (inactive). Also, the activity change, negative = inhibition in assay [4] is -17.3% [at 30.8 µM] (inactive).
On to `O=c1c2ccccc2c(C=Nc2ccc(O)cc2)c(O)n1Cc1ccccc1`, for which the Potency result in assay [1] and in assay [3] was “inactive” in each case. Besides, the activation in assay [2] was 1.98% [at 17.1 µM, percent relative to cAMP agonist control] (inactive); in assay [5] it was 1.81% [at 30.8 µM] (inactive). Further, the activity change, negative = inhibition in assay [4] is -7.68% [at 30.8 µM] (inactive).
Take `Cn1c(SCC(=O)Nc2ccc(C(=O)O)cc2)nc2scc(-c3ccccc3Cl)c2c1=O`: the Potency entry in assay [1], in assay [2], in assay [4] and in assay [5] was “inactive” each time. Moreover, the Potency in assay [3] was 42.6 µM (active).
Take `Cc1ccc(S(=O)(=O)NC(=O)c2ccc(-c3ccc(C)c4ccccc34)o2)cc1`: the Potency entry in assay [1], in assay [2], in assay [3], in assay [4] and in assay [5] was “inactive” throughout.
For `COc1ccc(-n2c(C)cc(/C=C3\SC(=O)NC3=O)c2C)cc1`, the Potency result in assay [1], in assay [2], in assay [3], in assay [4] and in assay [5] was “inactive” each time.
Turning to `Cc1[nH]c(=O)nc(SCc2cccc(Cl)c2)c1C#N`, the Potency result in assay [1], in assay [2], in assay [3], in assay [4] and in assay [5] was “inactive” throughout.
For `Cc1c(C(=O)N2CCN(c3ncccn3)CC2)oc2c(Cl)cccc12`, the Potency entry in assay [1], in assay [2], in assay [3], in assay [4] and in assay [5] was “inactive” each time.
Turning to `CCOP(=O)(OCC)C(Cc1ccccc1)N=C(c1ccccc1)c1ccccc1` (stereo not given), the Potency result in assay [1] and in assay [3] was “inactive” throughout. Also, the activation in assay [2] was 2.26% [at 17.1 µM, percent relative to cAMP agonist control] (inactive); in assay [5], 12.6% [at 30.8 µM] (inactive). The activity change, negative = inhibition in assay [4] is 3.36% [at 30.8 µM] (inactive).
As to `COCCNc1nc(Oc2ccccc2)c2sccc2n1`, the Potency result in assay [1], in assay [2], in assay [3], in assay [4] and in assay [5] was “inactive” in each case.
For the compound `CCOCc1nnc(NC(=O)C2c3ccccc3Oc3ccccc32)s1`, the Potency entry in assay [1], in assay [2], in assay [4] and in assay [5] was “inactive” throughout. Moreover, the Potency in assay [3] is 67.5 µM (active).
Turning to `COc1ccc(OCC(=O)NCc2ccc3c(c2)CCN3C(=O)c2cccc(C)c2)cc1`, the Potency entry in assay [1], in assay [2], in assay [3], in assay [4] and in assay [5] was “inactive” in each case.
For the compound `C=CCn1cc(C(=O)N2CCc3ccccc3C2)c(=O)c2cc(S(=O)(=O)N(CC)CC)ccc21`, the Potency result in assay [1], in assay [2], in assay [3], in assay [4] and in assay [5] was “inactive” each time.
In the case of `C=CCn1c(=NC(=O)c2sc3ccccc3c2Cl)sc2cc(S(N)(=O)=O)ccc21`, the Potency entry in assay [1], in assay [2], in assay [3], in assay [4] and in assay [5] was “inactive” each time.
With `O=[N+]([O-])c1cc2oc3c(c2c(C=NCc2ccncc2)c1O)CCCC3`, the Potency entry in assay [1] and in assay [3] was “inactive” each time. The activation is 1.74% [at 17.1 µM, percent relative to cAMP agonist control] (inactive) in assay [2] and 15.1% [at 30.8 µM] (inactive) in assay [5]. Moreover, the activity change, negative = inhibition in assay [4] was -19.5% [at 30.8 µM] (inactive).
Consider `C/C(CC(=O)N1CCCC1)=N\NC(=O)c1cc2ccccc2cc1O`, for which the Potency entry in assay [1], in assay [2], in assay [3], in assay [4] and in assay [5] was “inactive” throughout.
Take `CC1CCCN(c2nc3ccccc3nc2C(C#N)S(=O)(=O)c2ccccc2)C1` (stereo not given): the Potency result in assay [1], in assay [2], in assay [3] and in assay [4] was “inactive” in each case. The Potency in assay [5] was 22.4 µM (active).
`CCc1ccc2c(c1)NC(=O)C2(C)Cc1ccccc1OC` (stereo not given): the Potency result in assay [1], in assay [2], in assay [3], in assay [4] and in assay [5] was “inactive” in each case.
Turning to `COc1ccc(Nc2nnc(-c3ccc(O)cc3)c3ccccc23)cc1`, the Potency result in assay [1] and in assay [3] was “inactive” each time. In addition, the activation is 5.03% [at 17.1 µM, percent relative to cAMP agonist control] (inactive) in assay [2] and 26.4% [at 30.8 µM] (inactive) in assay [5]. For the same compound, in assay [4], the activity change, negative = inhibition is -17.5% [at 30.8 µM] (inactive).
As for `Cc1c(N=Cc2cc(Br)cc(Br)c2O)cccc1C(=O)O`, the Potency result in assay [1] and in assay [3] was “inactive” in each case. The activation is -1.44% [at 17.1 µM, percent relative to cAMP agonist control] (inactive) in assay [2] and 3.4% [at 30.8 µM] (inactive) in assay [5]. The activity change, negative = inhibition in assay [4] is -0.566% [at 30.8 µM] (inactive).
Take `O=C(/C=C/c1ccc(Br)o1)NCc1ccccc1`: the Potency result in assay [1] and in assay [3] was “inactive” in each case. Moreover, the activation is -1.62% [at 17.1 µM, percent relative to cAMP agonist control] (inactive) in assay [2] and 21.3% [at 30.8 µM] (inactive) in assay [5]. For the same compound, in assay [4], the activity change, negative = inhibition was 13% [at 30.8 µM] (inactive).
As to `CCOC(=O)C1=C(C)NC(C)=C(C(=O)OCC)C1c1ccc([N+](=O)[O-])s1`, the Potency result in assay [1], in assay [2], in assay [4] and in assay [5] was “inactive” in each case. In addition, the Potency result in assay [3] is “inactive and 42.6 µM (active)”.
`Nc1ccc(C(=O)N/N=C/c2cn(Cc3ccccc3F)c3ccccc23)cc1`: the Potency entry in assay [1] and in assay [3] was “inactive” each time. The activation is 7.25% [at 17.1 µM, percent relative to cAMP agonist control] (inactive) in assay [2] and 39.9% [at 30.8 µM] (inactive) in assay [5]. For the same compound, the activity change, negative = inhibition in assay [4] is 31.2% [at 30.8 µM] (inactive).
Regarding `N#C/C(=N\Nc1cccc(C(F)(F)F)c1)C(=O)c1ccsc1`, the Potency entry in assay [1], in assay [2], in assay [3], in assay [4] and in assay [5] was “inactive” in each case.
On to `O=C(O)c1cc(-c2ccc(/C=C3/SC(=S)N(Cc4ccccc4)C3=O)o2)ccc1Cl`, for which the Potency entry in assay [1] and in assay [3] was “inactive” in each case. Moreover, the activation in assay [2] is -8.48% [at 17.1 µM, percent relative to cAMP agonist control] (inactive); in assay [5], 7.37% [at 30.8 µM] (inactive). Further, in assay [4], the activity change, negative = inhibition was -11.2% [at 30.8 µM] (inactive).
Regarding `C[C@H](c1ccccc1)N1C[C@H](COCc2ccccc2)Oc2cc(N3CC[C@@H](O)C3)ccc2S1(=O)=O`, the Potency result in assay [1] and in assay [3] was “inactive” in each case. Also, the activation in assay [2] was 10.3% [at 17.1 µM, percent relative to cAMP agonist control] (inactive); in assay [5], 20% [at 30.8 µM] (inactive). For the same compound, in assay [4], the activity change, negative = inhibition is -15.5% [at 30.8 µM] (inactive).
Consider `CC(C)C(=O)NC(c1ccccc1)c1cc([N+](=O)[O-])c2cccnc2c1O` (stereo not given), for which the Potency result in assay [1] and in assay [3] was “inactive” each time. Also, the activation in assay [2] was 4.72% [at 17.1 µM, percent relative to cAMP agonist control] (inactive); in assay [5] it was 39.4% [at 30.8 µM] (inactive). Further, in assay [4], the activity change, negative = inhibition is -3.56% [at 30.8 µM] (inactive).
For `CCN(C(=O)c1noc2c1COc1ccc(C)cc1-2)c1cccc(C)c1`, the Potency result in assay [1], in assay [2], in assay [3], in assay [4] and in assay [5] was “inactive” each time.
Regarding `CCCCCNC(=O)C(C#N)c1nc2ccccc2nc1N1CCCC1` (stereo not given), the Potency result in assay [1] and in assay [3] was “inactive” in each case. For the same compound, the activation in assay [2] was -33.7% [at 17.1 µM, percent relative to cAMP agonist control] (inactive); in assay [5] it was -1.55% [at 30.8 µM] (inactive). Besides, the activity change, negative = inhibition in assay [4] is -27.7% [at 30.8 µM] (inactive).
As for `Cc1ccc(NC(=O)CCC(=O)c2cccs2)nc1`, the Potency entry in assay [1] and in assay [3] was “inactive” each time. Besides, the activation was 3.39% [at 17.1 µM, percent relative to cAMP agonist control] (inactive) in assay [2] and 21.4% [at 30.8 µM] (inactive) in assay [5]. For the same compound, the activity change, negative = inhibition in assay [4] is -8.32% [at 30.8 µM] (inactive).
Take `Oc1ccc2ccccc2c1C=Nc1ccc(Cl)cn1`: the Potency result in assay [1], in assay [2], in assay [3], in assay [4] and in assay [5] was “inactive” each time.
